Measured values: PubChem BioAssay (EPA / NIEHS)
Inconclusive results are not listed. The source made the active and inactive calls. Rule for the calls: active = hit-call score of the fitted dose curve at least 0.9, where 1 is the maximum; inconclusive = response in the unintended direction; inactive = score below 0.9.

Each compound was assayed against guinea pig Serotonin, 5-Hydroxytryptamine Receptor 4 (5HT4), HTR4 (gene 100135548) (UniProt O70528) (assay: NVS_GPCR_g5HT4: NovaScreen (NVS) G Protein-Coupled Receptor Assay for guinea pig Serotonin, 5-Hydroxytryptamine Receptor 4 (5HT4) (AID 2283294)).
Method: NVS_GPCR_g5HT4 is a biochemical, single-readout assay that uses extracted gene-proteins from Guinea pig striatal membranes in a tissue-based cell-free assay. Measurements were taken 1 hour after chemical dosing in a 48-well plate.NVS_GPCR_g5HT4 is one of one assay component(s) measured or calculated from the NVS_GPCR_g5HT4 assay. It is designed to make measurements of radioligand binding, a form of binding reporter, as detected with scintillation counting signals by Filter-based radiodetection technology.Data from the assay component NVS_GPCR_g5HT4 was analyzed into 1 assay endpoint. This assay endpoint, NVS_GPCR_g5HT4, was analyzed in the positive analysis fitting direction relative to DMSO as the negative control and baseline of activity. Using a type of binding reporter, loss-of-signal activity can be used to understand changes in the binding as they relate to the gene Htr4. Furthermore, this assay endpoint can be referred to as a primary readout, because the performed assay has only produced 1 assay endpoint. To generalize the intended target to other relatable targets, this assay endpoint is annotated to the gpcr intended target family, where the subfamily is rhodopsin-like receptor.
Binding assays used specific radioligands (tritiated, iodinated) with non-radioactive competitive displacement ligands in agonist or antagonist protocols (as indicated) and various reference compounds and inhibitors to titrate specific binding to receptors and transporters. Most enzyme assays (CYPs, kinases, phosphatases, proteases, HDACs) used recombinant protein and specific substrates (fluorescence mostly, some colorimetric and radioactive) and inhibitors, followed by a biochemical separation of substrate and product. All assays for the biochemical HTS were initially run in duplicate at a single concentration (10 uM for CYP450 assays and 25 uM for all others). […] Each assay was run with positive and negative controls, and concurrent controls on every plate. The follow-up (secondary) screen tested active chemical-pairs in concentration series, as well as a few additional assays not tested in the primary screen, some selected negative inactives, and several cases re-run in the concentration series for confirmatory purposes.

Chain of guinea pig Serotonin, 5-Hydroxytryptamine Receptor 4 (5HT4), HTR4 (gene 100135548) (O70528 whole entry, looked up): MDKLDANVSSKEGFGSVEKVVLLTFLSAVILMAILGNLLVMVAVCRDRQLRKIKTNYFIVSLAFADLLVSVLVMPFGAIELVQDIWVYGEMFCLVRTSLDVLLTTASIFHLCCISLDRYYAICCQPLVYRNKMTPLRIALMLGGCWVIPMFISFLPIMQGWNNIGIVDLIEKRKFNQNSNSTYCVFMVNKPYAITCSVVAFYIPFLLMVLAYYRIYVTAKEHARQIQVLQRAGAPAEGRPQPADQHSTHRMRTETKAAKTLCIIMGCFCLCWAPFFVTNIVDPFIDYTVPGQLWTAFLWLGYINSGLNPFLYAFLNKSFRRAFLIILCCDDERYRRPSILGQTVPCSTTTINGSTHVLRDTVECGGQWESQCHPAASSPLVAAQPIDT

Question: For `CCN(CC)CCOc1ccc(C(=C(Cl)c2ccccc2)c2ccccc2)cc1`, which AC50 is on record?
Answer: The AC50 was 11.4 µM (active).

Question: `CC(C)c1cccc(C(C)C)c1` was tested. Which outcome did it give?
Answer: The outcome was “inactive”.

Question: With `CSc1ccc(Oc2ccc(S(N)(=O)=O)cc2CN(C)C)cc1C` as the compound, how does the AC50 read?
Answer: Its AC50 is 0.621 µM (active).

Question: `CCc1nc(N)nc(N)c1-c1ccc(Cl)cc1` was tested. Which AC50 did it give?
Answer: The AC50 was 4.48 µM (active).

Question: Which AC50 does the source give for `O=C(O)c1[nH]n(-c2ccc(S(=O)(=O)O)cc2)c(=O)c1N=Nc1ccc(S(=O)(=O)O)cc1` here?
Answer: The AC50 was 15.9 µM (active).

Question: With `COC(=O)[C@H]1[C@H]2C[C@@H]3c4[nH]c5cc(OC)ccc5c4CCN3C[C@H]2C[C@@H](OC(=O)c2cc(OC)c(OC)c(OC)c2)[C@@H]1OC` as the compound, how does the AC50 read?
Answer: Its AC50 is 5.67 µM (active).

Question: With `COc1ccc(OC(F)(F)F)cc1CN[C@H]1CCCN[C@H]1c1ccccc1` as the compound, how does the AC50 read?
Answer: The AC50 was 12.2 µM (active).

Question: `CN(C)CCCN(C)CCCN(C)C` was tested. Which outcome did it give?
Answer: Its outcome is “inactive”.

Question: How did the outcome turn out when `CC(C)COC(=O)CCCCC(=O)OCC(C)C` was run?
Answer: Its outcome is “inactive”.

Question: For `CC(=O)CC(c1ccccc1)c1c(O)c2ccccc2oc1=O` (stereo unspecified), which outcome is on record?
Answer: Its outcome is “inactive”.

Question: For `CN(C)CCCN1c2ccccc2Sc2ccc(Cl)cc21`, which AC50 is on record?
Answer: Its AC50 is 15.3 µM (active).
